Measured values: PubChem BioAssay (NCI)
This is part of a sample that, as a whole, favours compounds with a hit. Of some 79,000 tested, about 15% had one in any assay. Cut-off read from the data, not from the text of the source: active = growth inhibition above about 70%; inactive = the rest.

What was measured:
[1] = NCI Yeast Anticancer Drug Screen. Data for the rad50 strain (AID 155);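 note: 0% = growth of vehicle-only cultures of the same strain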; settings: S. cerevisiae rad50 strain growth inhibition; at 50.0 µM; active compounds read high
Outline: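 A DNA repair-deficient yeast mutant serves as the test organism; compound-induced growth inhibition is calculated against vehicle-treated cells.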

[2] = NCI Yeast Anticancer Drug Screen. Data for the mec2-1 strain (AID 157); settings: S. cerevisiae mec2-1 strain, at 50.0 µM, active compounds read high
Outline: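 Using mec2-1 yeast: add compound, measure growth, express inhibition versus vehicle-treated cultures.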

[3] = NCI Yeast Anticancer Drug Screen. Data for the sgs1 mgt1 strain (AID 161);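 note: 0% = growth of cultures given vehicle only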; settings: S. cerevisiae sgs1 mgt1 strain, at 50.0 µM, active compounds read high
Outline: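 Yeast cells carrying a defined DNA-repair defect were exposed to test compounds. Growth inhibition was measured relative to vehicle-treated controls.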

[4] = NCI Yeast Anticancer Drug Screen. Data for the cln2 rad14 strain (AID 165);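 note: 0% = growth equal to vehicle treated cultures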; settings: S. cerevisiae cln2 rad14 strain, at 50.0 µM, active compounds read high
Outline: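 Yeast strain cln2 rad14, bearing defects in cell cycle control and DNA repair, serves as the test system; values reflect growth inhibition compared with vehicle.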

[5] = NCI Yeast Anticancer Drug Screen. Data for the bub3 strain (AID 167); settings: S. cerevisiae bub3 mutant strain, at 50.0 µM, active compounds read high
Outline: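 Inhibition values come from growth of compound-treated mutant yeast normalised to vehicle-treated controls.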

[6] = NCI Yeast Anticancer Drug Screen. Data for the mlh1 rad18 strain (AID 175); settings: S. cerevisiae mlh1 rad18 strain growth inhibition; at 50.0 µM; active compounds read high
Outline: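 Steps: expose repair-defective yeast to compound; measure growth; express inhibition against vehicle-treated controls.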

Measured: growth inhibition

COc1ccc(OC)c(-c2cc(C(=O)O)c3cc4ccccc4cc3n2)c1
inactive: [1] 5.85% | [2] 6.05% | [3] -32.8% | [4] -69% | [5] -52.8% | [6] 17.2%

CN(C)c1ccc(/C=C/c2ccccc2)cc1
inactive: [1] -3.6% | [2] -6.15% | [3] -8.95% | [4] -15.1% | [5] -16.2% | [6] 1.55%

N/N=C(/C(=O)Nc1cccc(Cl)c1)C(C(=O)c1ccc(O)cc1O)C1OC(=O)c2ccccc21 (stereo not given)
inactive: [1] -17.4% | [2] -14.3% | [3] -8.1% | [4] 0.85% | [5] 6.1% | [6] 20.1%

CCOC(=O)C1=NN(c2ccccc2)C(=O)/C1=C\n1ccc(=O)[nH]c1=S
inactive: [1] -32.5% | [2] -43.8% | [3] -44.5% | [4] -36.1% | [5] -25.9% | [6] -60.8%

C[N+](C)(C)C1CC([N+](C)(C)C)C2c3ccccc3C21 (stereo not given)
inactive: [1] -15.2% | [2] 23.1% | [3] 1.95% | [4] -9.05% | [5] -3.35% | [6] 3.9%

Cn1cnc2c(Oc3ccc(Cl)cc3)ncnc21
inactive: [1] -7.35% | [2] -14.5% | [3] 5.25% | [4] 8.85% | [5] -22.7% | [6] 5.5%

O=C(O)c1ccc(C2CCCCC2O)cc1 (stereo not given)
inactive: [1] 2.05% | [2] 6.15% | [3] -9.2% | [4] -14.6% | [5] -2% | [6] 0.3%

N/N=C1\C(Cl)=C(Cl)c2ccccc21
inactive: [1] 6.65% | [2] -6.35% | [3] 10.2% | [4] -11.8% | [5] 2.95% | [6] 8.3%

COC(=O)C1=NC(=S)N=C(C(=O)OC)C1(C)C(=O)c1ccc(Cl)cc1
inactive: [1] -2.55% | [2] 2.65% | [3] -14.9% | [4] 17.2% | [5] 2.75% | [6] 4.35%

CC[C@H]1CN(C)[C@H]2Cc3c([nH]c4ccccc34)C(=O)C[C@H]1C2C(=O)OC (stereo not given in full)
inactive: [1] -0.35% | [2] -0.95% | [3] 6.95% | [4] 12.6% | [5] -1.65% | [6] -35.9%

Cc1ccccc1N=CC(C=O)[N+](=O)[O-] (stereo not given)
inactive: [1] -1.65% | [2] -9.8% | [3] 0.95% | [4] 4.1% | [5] -4.7% | [6] -5.65%

CC(=O)Nc1ccc(N(C)C)cc1Cl
inactive: [1] -24.6% | [2] -17.2% | [3] -13.7% | [4] -17.1% | [5] -1.8% | [6] -16.1%

NC1=NN(c2c(Cl)cc(Cl)cc2Cl)C(=O)C1
inactive: [1] 21.9% | [2] -3.8% | [3] 17.6% | [4] 33.3% | [5] 33% | [6] 39.6%

COC(=O)C1=C(O)C(C(=O)OC)[C@@]2(O)[C@@H](C(=O)OC)CC[C@@H]1[C@@H]2C(=O)OC (stereo not given in full)
inactive: [1] -1.45% | [2] -9.1% | [3] -13.8% | [4] 3% | [5] -3.5% | [6] 8.95%

Cc1nc(-c2nc(C)c(C(=O)NNC(=O)C[n+]3ccccc3)s2)sc1C(=O)NNC(=O)C[n+]1ccccc1
inactive: [1] 21.9% | [2] 10.6% | [3] 52% | [4] -20.9% | [5] 0.2% | [6] 14.4%

COc1cccc(C2c3cc4c(cc3OC(N3CCCC3)C2C)OCO4)c1OC (stereo not given)
inactive: [1] 24.8% | [2] 17.6% | [3] -9.65% | [4] 1% | [5] 11.4% | [6] 29.9%

CCOC(=O)C1(C(=O)OCC)CCCCC1=O
inactive: [1] 13.2% | [2] -15.2% | [3] -22.9% | [4] 11.2% | [5] -46.6% | [6] -1.1%

C/C=C/[C@@H]1[C@H]2C(=O)[C@]3(Cl)[C@@H](/C=C/C)[C@@H]3C(=O)[C@@]12Cl
inactive: [1] 5.05% | [2] 6.1% | [3] 6.45% | [4] 12.8% | [5] 10% | [6] 29.6%

NCCCNC/C=C/CNCCCN
inactive: [1] 25.8% | [2] -0.5% | [3] 2.7% | [4] 11.2% | [5] -0.8% | [6] -2.45%

Fc1ccc(N=C2c3ccccc3-c3ccccc32)cc1
inactive: [1] 6.35% | [2] -1.9% | [3] -0.25% | [4] 5.3% | [5] 1.65% | [6] 1.15%
